From ChEMBL document CHEMBL1961873, “Compounds: GSK PKIS; Assays: Nanosyn kinase panel” (2012) come the findings set out here.

SMILES strings stand for the structures.

Broadly, the inhibition is the relative decrease from the control value, in per cent.

Test [1] relates to Tyrosine-protein kinase ABL1 (Homo sapiens), P00519 [T315I]. Conditions: at 1 µM.
The subject of test [2] is Tyrosine-protein kinase ABL1 (Homo sapiens), P00519 [Y253F]. Particulars: at 0.1 µM.
Test [3] shares this test system. Particulars: at 1 µM.
Test [4] deals with Tyrosine-protein kinase ABL1 (Homo sapiens) (UniProt P00519). Particulars: at 0.1 µM.
The target is the same in test [5]. Particulars: at 1 µM.
For test [6], the target named is ALK tyrosine kinase receptor (Homo sapiens) (UniProt Q9UM73). Particulars: at 0.1 µM.
ALK tyrosine kinase receptor (Homo sapiens), sequence (Q9UM73 19-1620 limits assumed): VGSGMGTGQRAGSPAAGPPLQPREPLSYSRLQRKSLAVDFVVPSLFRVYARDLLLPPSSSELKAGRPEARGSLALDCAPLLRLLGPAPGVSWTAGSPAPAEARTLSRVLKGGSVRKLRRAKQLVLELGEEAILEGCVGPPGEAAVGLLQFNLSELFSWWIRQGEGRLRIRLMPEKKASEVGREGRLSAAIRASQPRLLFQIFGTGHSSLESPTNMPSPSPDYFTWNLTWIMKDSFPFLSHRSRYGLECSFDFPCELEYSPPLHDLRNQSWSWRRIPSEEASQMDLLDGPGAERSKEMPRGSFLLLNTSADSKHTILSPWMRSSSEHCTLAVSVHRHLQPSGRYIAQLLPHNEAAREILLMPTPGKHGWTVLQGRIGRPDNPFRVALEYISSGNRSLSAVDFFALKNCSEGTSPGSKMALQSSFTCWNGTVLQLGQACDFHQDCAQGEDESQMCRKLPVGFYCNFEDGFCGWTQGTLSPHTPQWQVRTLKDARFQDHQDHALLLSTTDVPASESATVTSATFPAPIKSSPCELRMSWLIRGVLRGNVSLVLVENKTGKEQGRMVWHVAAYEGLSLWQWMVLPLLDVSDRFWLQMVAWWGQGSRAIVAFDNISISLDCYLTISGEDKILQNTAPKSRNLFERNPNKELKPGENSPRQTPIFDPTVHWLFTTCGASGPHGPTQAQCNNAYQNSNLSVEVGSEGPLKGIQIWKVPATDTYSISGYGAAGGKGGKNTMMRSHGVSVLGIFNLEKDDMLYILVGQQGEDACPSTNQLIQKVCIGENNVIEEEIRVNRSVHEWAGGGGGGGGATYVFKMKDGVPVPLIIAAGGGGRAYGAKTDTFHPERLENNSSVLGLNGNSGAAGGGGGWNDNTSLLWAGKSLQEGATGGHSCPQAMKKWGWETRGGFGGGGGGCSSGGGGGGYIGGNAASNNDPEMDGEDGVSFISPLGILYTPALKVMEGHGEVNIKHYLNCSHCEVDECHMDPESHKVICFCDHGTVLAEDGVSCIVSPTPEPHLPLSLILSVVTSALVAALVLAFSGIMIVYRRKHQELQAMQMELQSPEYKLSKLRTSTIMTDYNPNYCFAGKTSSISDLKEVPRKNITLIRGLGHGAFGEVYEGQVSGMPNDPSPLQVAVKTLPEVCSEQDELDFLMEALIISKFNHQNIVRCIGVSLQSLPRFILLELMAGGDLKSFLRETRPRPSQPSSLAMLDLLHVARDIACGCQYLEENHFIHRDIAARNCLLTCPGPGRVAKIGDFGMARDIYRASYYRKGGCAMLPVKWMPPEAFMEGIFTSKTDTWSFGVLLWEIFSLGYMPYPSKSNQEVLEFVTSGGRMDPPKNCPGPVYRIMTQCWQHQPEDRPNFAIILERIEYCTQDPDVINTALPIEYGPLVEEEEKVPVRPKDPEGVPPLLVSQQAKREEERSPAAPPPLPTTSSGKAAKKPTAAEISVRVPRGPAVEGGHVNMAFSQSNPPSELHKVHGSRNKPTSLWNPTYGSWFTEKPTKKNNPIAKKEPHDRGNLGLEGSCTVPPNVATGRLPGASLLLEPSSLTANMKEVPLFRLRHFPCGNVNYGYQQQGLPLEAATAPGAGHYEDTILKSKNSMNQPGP
Test [7] has the same target. Conditions: at 1 µM.
Test [8] concerns the target Tyrosine-protein kinase ABL2 (Homo sapiens) (UniProt P42684). Conditions: at 0.1 µM.
The target is the same in test [9]. Particulars: at 1 µM.
Test [10] deals with Tyrosine-protein kinase receptor UFO (Homo sapiens) (UniProt P30530). Particulars: at 0.1 µM.
Tyrosine-protein kinase receptor UFO (Homo sapiens), sequence (P30530 whole entry): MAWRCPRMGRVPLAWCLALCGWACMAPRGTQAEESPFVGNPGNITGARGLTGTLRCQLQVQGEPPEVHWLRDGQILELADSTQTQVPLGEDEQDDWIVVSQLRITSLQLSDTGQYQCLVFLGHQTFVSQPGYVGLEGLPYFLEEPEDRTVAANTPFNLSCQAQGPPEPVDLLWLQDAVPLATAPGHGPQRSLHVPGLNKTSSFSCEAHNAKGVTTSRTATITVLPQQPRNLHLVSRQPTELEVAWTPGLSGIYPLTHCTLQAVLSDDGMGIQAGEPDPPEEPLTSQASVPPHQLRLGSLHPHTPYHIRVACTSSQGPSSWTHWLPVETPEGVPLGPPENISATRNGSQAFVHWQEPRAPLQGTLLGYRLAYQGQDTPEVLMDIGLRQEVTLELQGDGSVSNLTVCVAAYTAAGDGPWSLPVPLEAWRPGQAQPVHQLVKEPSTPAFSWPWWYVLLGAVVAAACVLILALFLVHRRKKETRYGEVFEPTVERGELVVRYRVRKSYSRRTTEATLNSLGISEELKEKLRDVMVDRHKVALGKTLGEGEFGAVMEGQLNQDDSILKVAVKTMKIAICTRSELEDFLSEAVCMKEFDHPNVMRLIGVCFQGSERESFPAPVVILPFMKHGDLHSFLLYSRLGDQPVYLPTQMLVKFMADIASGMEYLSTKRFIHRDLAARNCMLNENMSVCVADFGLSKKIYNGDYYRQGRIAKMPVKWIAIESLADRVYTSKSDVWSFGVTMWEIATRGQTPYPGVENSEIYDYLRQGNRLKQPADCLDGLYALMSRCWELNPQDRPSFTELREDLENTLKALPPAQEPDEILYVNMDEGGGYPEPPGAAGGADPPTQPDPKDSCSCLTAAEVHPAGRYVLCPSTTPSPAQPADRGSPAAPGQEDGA
Test [11] shares this target. Particulars: at 1 µM.
Test [12] addresses Tyrosine-protein kinase Blk (Homo sapiens) (UniProt P51451). Particulars: at 0.1 µM.
Test [13] has the same target. Particulars: at 1 µM.
Test [14] deals with T1, Cytoplasmic tyrosine-protein kinase BMX (Homo sapiens) (UniProt P51813).
T1 sequence (whole entry): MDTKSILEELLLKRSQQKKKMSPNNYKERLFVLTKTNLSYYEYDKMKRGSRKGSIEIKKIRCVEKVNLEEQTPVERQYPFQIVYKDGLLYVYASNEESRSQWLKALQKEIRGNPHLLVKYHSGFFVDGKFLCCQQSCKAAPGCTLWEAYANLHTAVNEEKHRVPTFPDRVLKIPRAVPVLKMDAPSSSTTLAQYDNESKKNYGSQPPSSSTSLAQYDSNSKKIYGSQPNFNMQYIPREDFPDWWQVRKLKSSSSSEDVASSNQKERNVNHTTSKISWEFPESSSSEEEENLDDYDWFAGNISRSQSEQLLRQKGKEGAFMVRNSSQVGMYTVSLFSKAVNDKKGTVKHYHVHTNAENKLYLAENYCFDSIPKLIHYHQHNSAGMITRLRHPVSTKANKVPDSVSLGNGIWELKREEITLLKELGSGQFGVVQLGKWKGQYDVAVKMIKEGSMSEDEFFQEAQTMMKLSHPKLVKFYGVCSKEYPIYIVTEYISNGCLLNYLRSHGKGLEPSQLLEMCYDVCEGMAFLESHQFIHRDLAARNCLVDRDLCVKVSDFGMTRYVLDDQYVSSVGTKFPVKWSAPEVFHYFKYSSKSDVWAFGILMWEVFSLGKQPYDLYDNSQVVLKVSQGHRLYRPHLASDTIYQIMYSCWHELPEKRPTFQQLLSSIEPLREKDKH
Conditions: at 0.1 µM.

Test [15] concerns the target T1, Cytoplasmic tyrosine-protein kinase BMX (Homo sapiens). Particulars: at 1 µM.
Test [16] has as its target Protein-tyrosine kinase 6 (Homo sapiens) (UniProt Q13882). Conditions: at 0.1 µM.
For test [17] the target is unchanged. Conditions: at 1 µM.
Test [18] deals with Tyrosine-protein kinase BTK (Homo sapiens) (UniProt Q06187). Conditions: at 0.1 µM.
Test [19] shares this target. Conditions: at 1 µM.
Test [20] concerns the target Tyrosine-protein kinase CSK (Homo sapiens) (UniProt P41240). Conditions: at 0.1 µM.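 Also: value given is the averaged percent inhibition of CSK kinase activity, from the GSK PKIS kinase inhibitor set screening panel.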

Tyrosine-protein kinase Blk (Homo sapiens), sequence (P51451 2-505 limits assumed): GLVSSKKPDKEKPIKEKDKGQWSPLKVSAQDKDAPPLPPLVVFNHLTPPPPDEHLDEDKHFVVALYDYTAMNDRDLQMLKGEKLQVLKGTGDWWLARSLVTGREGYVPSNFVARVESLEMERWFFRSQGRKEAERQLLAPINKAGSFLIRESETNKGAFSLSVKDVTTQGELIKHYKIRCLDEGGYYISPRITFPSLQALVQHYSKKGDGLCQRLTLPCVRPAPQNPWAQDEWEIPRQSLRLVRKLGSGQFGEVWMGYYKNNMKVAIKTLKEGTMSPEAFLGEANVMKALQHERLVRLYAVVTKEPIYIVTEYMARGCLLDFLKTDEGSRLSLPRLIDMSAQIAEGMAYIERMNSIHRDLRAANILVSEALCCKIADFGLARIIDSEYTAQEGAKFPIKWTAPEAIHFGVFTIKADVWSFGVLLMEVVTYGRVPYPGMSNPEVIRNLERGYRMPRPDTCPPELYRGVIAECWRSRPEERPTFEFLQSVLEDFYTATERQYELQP
Protein-tyrosine kinase 6 (Homo sapiens), sequence (Q13882 whole entry, looked up): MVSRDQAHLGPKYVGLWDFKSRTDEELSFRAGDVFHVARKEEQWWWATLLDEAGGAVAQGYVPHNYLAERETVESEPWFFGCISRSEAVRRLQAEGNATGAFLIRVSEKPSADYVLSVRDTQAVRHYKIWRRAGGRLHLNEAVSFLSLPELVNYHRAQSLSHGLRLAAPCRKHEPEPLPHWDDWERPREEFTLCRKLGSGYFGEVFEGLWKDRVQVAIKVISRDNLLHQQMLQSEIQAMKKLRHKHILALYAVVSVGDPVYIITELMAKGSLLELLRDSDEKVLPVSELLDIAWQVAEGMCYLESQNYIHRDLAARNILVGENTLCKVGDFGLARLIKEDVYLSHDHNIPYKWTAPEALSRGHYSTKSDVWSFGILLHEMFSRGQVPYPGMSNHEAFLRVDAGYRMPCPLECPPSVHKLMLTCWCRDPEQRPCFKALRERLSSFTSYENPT
Tyrosine-protein kinase ABL2 (Homo sapiens), sequence (P42684 whole entry): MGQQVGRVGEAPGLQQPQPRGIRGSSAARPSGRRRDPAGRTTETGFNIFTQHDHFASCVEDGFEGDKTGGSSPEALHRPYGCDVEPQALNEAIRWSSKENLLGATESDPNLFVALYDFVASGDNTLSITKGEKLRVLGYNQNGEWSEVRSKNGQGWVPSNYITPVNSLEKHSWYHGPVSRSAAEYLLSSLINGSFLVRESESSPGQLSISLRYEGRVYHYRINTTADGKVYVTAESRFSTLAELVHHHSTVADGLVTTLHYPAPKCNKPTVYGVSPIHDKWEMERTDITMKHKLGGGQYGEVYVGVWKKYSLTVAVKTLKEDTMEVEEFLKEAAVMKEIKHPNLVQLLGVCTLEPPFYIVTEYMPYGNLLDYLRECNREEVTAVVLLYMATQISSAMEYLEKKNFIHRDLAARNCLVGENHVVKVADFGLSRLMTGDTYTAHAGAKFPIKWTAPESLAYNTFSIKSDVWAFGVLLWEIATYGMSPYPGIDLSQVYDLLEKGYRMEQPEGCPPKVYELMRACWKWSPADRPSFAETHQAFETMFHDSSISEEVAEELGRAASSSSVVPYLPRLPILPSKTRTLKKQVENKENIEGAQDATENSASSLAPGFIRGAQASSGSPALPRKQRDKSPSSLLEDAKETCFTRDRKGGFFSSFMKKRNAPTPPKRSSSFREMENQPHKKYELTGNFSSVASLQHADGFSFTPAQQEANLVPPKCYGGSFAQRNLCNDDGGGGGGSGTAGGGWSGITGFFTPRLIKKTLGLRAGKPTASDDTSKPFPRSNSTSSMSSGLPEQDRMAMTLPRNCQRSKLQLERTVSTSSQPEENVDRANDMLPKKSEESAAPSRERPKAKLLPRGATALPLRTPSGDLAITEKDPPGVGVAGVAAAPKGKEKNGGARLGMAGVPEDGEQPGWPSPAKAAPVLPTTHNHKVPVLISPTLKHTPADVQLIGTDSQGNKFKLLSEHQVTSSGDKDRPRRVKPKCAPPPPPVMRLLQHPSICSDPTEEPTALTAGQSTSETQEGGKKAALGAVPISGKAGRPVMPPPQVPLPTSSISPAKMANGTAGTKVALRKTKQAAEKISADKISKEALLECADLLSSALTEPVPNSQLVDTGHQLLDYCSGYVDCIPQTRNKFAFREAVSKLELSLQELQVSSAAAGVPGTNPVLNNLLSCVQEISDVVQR
Tyrosine-protein kinase CSK (Homo sapiens), sequence (P41240 2-450 limits assumed): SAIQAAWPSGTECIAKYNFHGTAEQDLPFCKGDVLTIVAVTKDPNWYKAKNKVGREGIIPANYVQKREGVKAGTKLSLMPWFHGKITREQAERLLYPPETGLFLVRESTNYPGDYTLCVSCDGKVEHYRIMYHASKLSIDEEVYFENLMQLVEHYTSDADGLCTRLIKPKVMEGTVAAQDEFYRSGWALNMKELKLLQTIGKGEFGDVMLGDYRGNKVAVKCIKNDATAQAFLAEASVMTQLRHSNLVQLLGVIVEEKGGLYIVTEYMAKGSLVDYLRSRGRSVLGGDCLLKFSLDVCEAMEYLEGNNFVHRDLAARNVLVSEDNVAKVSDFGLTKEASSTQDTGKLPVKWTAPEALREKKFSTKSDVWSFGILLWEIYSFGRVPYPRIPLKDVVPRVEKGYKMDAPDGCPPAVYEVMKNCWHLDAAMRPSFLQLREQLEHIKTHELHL

For the compound `CNC(=O)c1cncc(/C=C/c2c(C)cccc2C)c1`, the inhibition in [1] was 2.52%; in test [2], 21.9%; in test [3], 70.3%; in test [4] it was 6.54%; in test [5] it was 57.3%; in [6], -3.56%. For the same compound, the inhibition is -1.77% in test [7]; 7.09% in test [8]; 51.3% in test [9]; -0.01% in test [10]; 3.27% in test [11]; -1.68% in [12]. The inhibition in test [13] was 16.2%; in test [14], 6.81%; in test [15] it was 42.4%; in test [16], 13.4%; in test [17], 61.9%; in test [18], -1.07%. The figures for the inhibition in [19] and in test [20] were 7.27% and 5.83%, respectively.
Take `CCS(=O)(=O)c1ccc(OC)c(Nc2ncc(-c3ccccc3Cl)o2)c1`: the inhibition in test [1] came out at 11.7%; in [2], 5.95%; in test [3], 33.3%; in [4], 2.99%; in [5] it was 29.3%; in [6], 0.79%. For the same compound, the inhibition in test [7] is 5.19%; in test [8] it was 4.89%; in [9], 24.5%; in [10] it was -0.86%; in test [11], 1.78%; in test [12], 2.51%. In addition, the inhibition in [13] was 15.7%; in [14], -1.76%; in test [15], 3.11%; in test [16], -0.35%; in test [17] it was 5.66%; in test [18] it was 2.72%. Also, the inhibition is 2.31% in [19] and 1.15% in [20].
As to `O=C(Nc1n[nH]c2nc(-c3ccc(O)cc3)c(Br)cc12)C1CC1`, the inhibition was 87.7% in [1]; 22.1% in test [2]; 67.1% in [3]; 22.8% in test [4]; 72.6% in test [5]; 23.9% in [6]. Besides, the inhibition in test [7] is 72.3%; in test [8] it was 7.68%; in test [9], 25.7%; in test [10], -7.6%; in [11] it was -7.01%; in [12] it was 4.29%. The inhibition is 15.4% in [13]; 3.85% in test [14]; 13.4% in test [15]; 3.18% in [16]; 11.1% in test [17]; -0.08% in [18]. In addition, the results for the inhibition in test [19] and in [20] were 0.5% and 8.35%, respectively.
In the case of `COC(=O)Nc1nc2ccc(Sc3ccc(NC(=O)Nc4cc(C(F)(F)F)ccc4F)cc3)cc2[nH]1`, the inhibition in test [1] turned out to be 72.3%; in test [2] it was 3.61%; in [3], 31.3%; in [4], 3.45%; in test [5] it was 33%; in [6], 1.12%. The inhibition was 2.57% in [7]; 11.8% in test [8]; 58.9% in test [9]; 1.61% in test [10]; 10.9% in test [11]; 0.49% in test [12]. Also, the inhibition in [13] is 2.36%; in test [14], 3.33%; in test [15] it was -0.17%; in test [16] it was 1.16%; in test [17], 1.4%; in test [18], 2.12%. For the same compound, the inhibition in test [19] came out at 2.1%; in [20], 1.7%.
Consider `COc1cc(Nc2ncc3c(C)nc(-c4cccc(C(F)(F)F)c4)n3n2)cc(OC)c1OC`, for which the inhibition in [1] stood at 13.1%; in test [2], 3.77%; in test [3], 16.2%; in test [4], 2.35%; in test [5], 14.6%; in test [6] it was 2.22%. Moreover, the inhibition is 6.97% in test [7]; 3.85% in test [8]; 13.1% in test [9]; -3.79% in test [10]; -0.36% in [11]; 3.39% in [12]. Besides, the inhibition in test [13] is 25.1%; in test [14], -0.78%; in [15], 11.9%; in test [16], 3.48%; in test [17], 5.36%; in [18], 2.11%. The inhibition was 4.31% in test [19] and 4.48% in [20].
Turning to `NS(=O)(=O)c1ccc(Nc2cc(-c3ccc(O)c(F)c3)n[nH]2)cc1`, the inhibition in [1] is 22.8%; in test [2], 2.85%; in [3], 35.6%; in [4], 0.38%; in [5], 34.8%; in test [6] it was -2.35%. Besides, the inhibition in test [7] was 8.38%; in test [8], 0.56%; in [9] it was 16.9%; in test [10], 1.86%; in [11], 1.05%; in [12], -1.01%. The inhibition is 12.1% in [13]; -5.24% in [14]; -1.41% in test [15]; -4.55% in test [16]; -9.05% in test [17]; -1.3% in test [18]. In addition, the inhibition in test [19] is -0.82%; in test [20] it was -8.87%.
For `COc1ccc2cc(-c3c(-c4ccncc4)nc(-c4ccc(S(C)(=O)=O)cc4C)n3C)ccc2c1`, the inhibition in test [1] was found to be 42.6%; in test [2], 4.62%; in test [3], 18%; in [4] it was 2.92%; in test [5] it was 13.5%; in test [6], 2.91%. Besides, the inhibition in test [7] is 6.27%; in test [8], 2.97%; in test [9], 11.7%; in [10], -5.68%; in test [11], -4.46%; in [12], 3.03%. Further, the inhibition in test [13] is 7.1%; in test [14] it was 5.32%; in test [15], 3.88%; in [16], 29%; in test [17], 85%; in test [18] it was -2.49%. Moreover, the inhibition turned out to be 0.28% in test [19] and 3.76% in [20].
